Source: PubChem (Broad Institute)
Shown are actives, neighbours in structure and some others; about 7.4% of the full set was active somewhere.
PD-1 reverse act: activators reversing PD-1 mediated T-cell inhibition; primary human CD4 T cells, PD-L1 beads, CellTiter-Glo 96 h; activation, % (test concentration not listed); 29,000 tested, under 10 active; call rule not given here
MITF inhib: inhibitors of MITF; TRPM1 promoter luciferase, luminescence, 24 h; inhibition, % (no concentration beside the values); 37,000 tested, 0.28% active; in the data active = inhibition above about 85%; inconclusive = no clear call, values can overlap the other calls; inactive = below about 68%;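 also: human melanocyte line stably carrying TRPM1 promoter luciferase reporter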
Hedgehog inh: Sonic Hedgehog pathway inhibition; Shh-LIGHT2 Gli-luciferase reporter, 30 h; inhibition, % (no concentration beside the values); 22,000 tested, 2.1% active; AID 2313;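 active = mean inhibition across valid replicates above about 65%, limit read from the data; inconclusive = mean under the limit, yet half or more replicates past it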;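 also: pathway switched on by Shh-conditioned medium diluted 1 in 25 in low serum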
NOMO-1 viab: STK33 inhibitor candidate reducing NOMO-1 cell viability; NOMO-1 AML viability, CellTiter-Glo luminescence, 72 h; inhibition, % (no concentration beside the values); 37,000 tested, 7.5% active; AID 2330; in the data active = inhibition above about 80%; inconclusive = no clear call, values can overlap the other calls
YB-1 expr inh: YB-1 expression inhibition | U2OS, qRT-PCR YB-1 vs CDIP delta delta Cp, 16 h; stronger effect = higher value; zero = DMSO, each unit about twofold | delta delta Cp (YB-1 minus CDIP) (no concentration beside the values) | AID 434959 | 30,000 tested, 0.37% active;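 active = delta delta Cp rounded down to an integer at or above 3, about 3 SD of DMSO wells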;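 also: higher means less YB-1 transcript or more CDIP transcript relative to DMSO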
A number is an active result; 0 = inactive; ? = inconclusive; - = not tested or not shown; ! = not active in a repeat.

SMILES	PD-1 reverse act	MITF inhib	Hedgehog inh	NOMO-1 viab	YB-1 expr inh
C=C(C)[C@@]12O[C@@H]1[C@@]1(C)C(=C[C@H]2O)CC[C@@H](O)[C@@H]1C	0	0	0	0	0
CN1Cc2c(ccc3c2OCO3)C2C(O)Cc3cc4c(cc3C21)OCO4 (stereo not given)	-	0	82	104	0
CC1=NCCc2c1[nH]c1cc(O)ccc21	0	0	80!	0	0
CC(=O)[C@H]1CC[C@H]2[C@@H]3CC[C@H]4C[C@H](O)CC[C@]4(C)[C@H]3CC[C@]12C	-	0	0	0	0
C[C@]12CC[C@H](O)C[C@H]1CCC1C2CC[C@]2(C)[C@@H](C3=CC(=O)OC3)[C@@H](O)C[C@]12O (stereo not given in full)	-	0	0	97	0
O=c1cc(O)c2ccccc2o1	0	0	0	0	0
C[C@@H]1CCOC(=O)C=CC=CC(=O)O[C@@H]2C[C@H]3O[C@@H]4C=C(CO)CC[C@]4(COC(=O)[C@H]1O)[C@]2(C)[C@]31CO1	0	0	0	0	0
CC1CCCCCC(=O)c2c(O)cc(O)cc2CC(=O)O1 (stereo not given)	0	0	0	0	0
COC(=O)C1=COC(C)C2CN3CCc4c([nH]c5cc(OC)ccc45)C3CC12 (stereo not given)	0	0	0	0	0
CC(C)(C)NC[C@H](O)COc1cccc2[nH]c(C#N)cc12	0	0	0	0	0
CO[C@H]1[C@H](O)[C@H](O[C@H]2CC[C@]3(C)C4CC[C@]5(C)C(C6=CC(=O)OC6)CC[C@]5(O)C4CC[C@@H]3C2)O[C@@H](C)[C@@H]1O (stereo not given in full)	-	0	0	110	0
CN1CC[C@@H]2CN3CCc4cccc(c43)[C@@H]2C1	-	0	?	0	0
C[C@@H]1Cc2c(Cl)cc(C(=O)N[C@@H](Cc3ccccc3)C(=O)O)c(O)c2C(=O)O1	-	-	78	-	0
C/C=C\C(=O)O[C@@H]1C[C@H]2O[C@@H]3C=C(C)C(=O)C[C@]3(C)[C@]1(C)[C@]21CO1	0	92	65	122	0
C[CH2][Hg][S]c1ccccc1C(=O)O	-	105	?	111	0
C/C1=C/[C@@H](C)C/C=C/[C@H]2[C@@H]3O[C@]3(C)[C@@H](C)[C@H]3[C@H](Cc4c[nH]c5ccccc45)NC(=O)[C@]32C(=O)/C=C\C(=O)[C@@H]1O	-	-	102	-	0
CNc1ccccc1C(=O)O	-	0	0	0	0
CCOC(=O)c1c(C)n(Cc2ccccc2)c2ccc(OCC(O)CNC(C)(C)C)cc12 (stereo not given)	0	0	0	117	0
CC1(C)C(=O)C=C[C@@]2(C)C1C(=O)C(=O)[C@]1(C)C2CC[C@@]2(C)[C@H](c3ccoc3)C[C@H]3O[C@]321 (stereo not given in full)	-	108	0	108	0
COc1ccc(OC(=O)N(C)C[C@H]2OCc3cnnn3CCCC(=O)N([C@@H](C)CO)C[C@H]2C)cc1	-	-	-	-	0
C=C[C@H]1[C@H](O[C@@H]2O[C@H](CO)[C@@H](O)[C@H](O)[C@H]2O)OC=C2C(=O)OCC[C@H]21	-	-	0	-	0
O=C(CC[N+](=O)[O-])OC[C@H]1O[C@@H](O)[C@H](OC(=O)CC[N+](=O)[O-])[C@@H](OC(=O)CC[N+](=O)[O-])[C@@H]1OC(=O)CC[N+](=O)[O-]	-	0	0	106	0
CC1=CC2/C=C(\C)CCC(O)C(O)/C=C/C(=O)C23C(=O)NC(CC(C)C)C3C1C (stereo not given)	0	89	71	121	0
CC(=O)CC(c1ccc(Br)cc1)c1c(O)c2ccccc2oc1=O (stereo not given)	-	0	-	0	-
COc1ccc2c3c1O[C@H]1[C@@H](O)C=C[C@H]4C(C2)N(C)CCC341 (stereo not given in full)	-	-	0	-	0
COC1CC(OC2CCC3(C)C(CCC4C3CCC3(C)C(C5=CC(=O)OC5)C(OC(C)=O)CC43O)C2)OC(C)C1OC1OC(COC2OC(CO)C(O)C(O)C2O)C(O)C(O)C1O (stereo not given)	0	0	0	110	0
C[C@@H]1CN([C@H](C)CO)C(=O)CCCn2cc(nn2)CO[C@H]1CN(C)C(=O)Oc1ccc2ccccc2c1	-	-	-	-	0
